Hit rate of the full screen: of about 16,000 compounds, about 2,600 (16%) were called active. About 20% were inconclusive and are not listed. Calls come from the whole dose curve; as a rule, active = well fitted curve in the direction sought with a large enough effect; inconclusive = small, poorly fitted or top-dose-only effect, or effect the other way; inactive = no such curve, though single readings can be large or run the other way. Not all results are given here.

This is an account of results in PubChem BioAssay AID1851 (National Center for Advancing Translational Sciences (NCATS), 2009).
% is set by controls: 0 for no effect and ±100 for the full control effect.

The target of this assay is Cytochrome P450 2D6 (Homo sapiens) (UniProt P10635). In words: Cytochrome panel assay with activity outcomes. As to conditions: recombinant CYP, pro-luciferin dealkylation, luminescence, p450-cyp2d6; series mostly up to 57.1 µM.
Cytochrome P450 2D6 (Homo sapiens), sequence (P10635 whole entry, looked up): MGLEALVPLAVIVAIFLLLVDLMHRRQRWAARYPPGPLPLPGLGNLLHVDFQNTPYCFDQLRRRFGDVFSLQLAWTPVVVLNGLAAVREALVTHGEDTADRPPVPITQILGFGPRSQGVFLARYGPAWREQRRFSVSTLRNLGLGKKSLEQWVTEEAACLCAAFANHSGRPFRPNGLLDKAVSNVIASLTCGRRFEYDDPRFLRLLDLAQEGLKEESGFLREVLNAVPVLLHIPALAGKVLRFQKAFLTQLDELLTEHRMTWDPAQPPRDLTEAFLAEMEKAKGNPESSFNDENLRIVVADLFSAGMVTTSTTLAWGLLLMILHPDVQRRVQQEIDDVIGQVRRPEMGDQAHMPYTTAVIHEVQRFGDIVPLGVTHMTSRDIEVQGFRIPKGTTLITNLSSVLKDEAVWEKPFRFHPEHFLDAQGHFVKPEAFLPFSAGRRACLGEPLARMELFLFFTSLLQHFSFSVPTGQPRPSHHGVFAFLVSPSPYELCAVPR
The AC50 is the concentration at which the activity in the assay is half-maximal. Consider `CCOc1cc(/C=C2/NC(=O)N(CC(=O)Nc3cccc(C)c3)C2=O)ccc1OC`, for which the AC50 result was “inactive”.
On to `COc1ccc2nc(SCC(=O)NN)cc(C)c2c1`, for which the AC50 entry was “inactive”.
In the case of `CCOCCCn1cnc2c([nH]c3cc(OC)ccc32)c1=O`, the AC50 result is “inactive”.
As to `C[C@@H]1O[C@H](O[C@@H]2[C@@H](Oc3cc(O)c4c(c3)O[C@H](c3ccc(O)cc3)CC4=O)O[C@@H](CO)[C@@H](O)[C@H]2O)[C@@H](O)[C@H](O)[C@@H]1O`, the AC50 entry was “inactive”.
With `CCCC[C@H]1C(=O)N(c2ccccc2)N(c2ccc(O)cc2)C1=O`, the activity, negative = inhibition was -4.48% [at 25.6 µM] (inactive).
For `CCOC(=O)C1=C(C)NC(=O)NC1c1ccoc1` (centres undefined), the AC50 entry is “inactive”.
In the case of `C[C@@]12CCC(=O)C=C1CC[C@H]1[C@@H]2[C@@H](O)C[C@]2(C)[C@@H]1CC[C@@]2(O)C(=O)CO`, the activity, negative = inhibition was 17% [at 11.4 µM] (inactive).
Same read-out and setting: the result for `O=C(O)[C@H]1[C@H](C(=O)O)[C@H](C(=O)O)C[C@@H]1C(=O)O` reads -4.27% [at 11.4 µM] (inactive).
On to `CSc1ccc(CNc2ccccc2)cc1`, for which the AC50 entry is “inactive”.
Take `COc1cccc(-c2cc(NCc3ccccc3)ncn2)c1`: the concentration at half-maximal activity (AC50) is 12.6 µM (active).
On to `NN(CC(=O)O)CC(=O)O`, for which the activity, negative = inhibition is -0.968% [at 11.4 µM] (inactive).
In the case of `O=C1C2C3C=CC(C3)C2C(=O)N1c1ncn[nH]1` (centres undefined), the AC50 result was “inactive”.
In the case of `CCOC(=O)c1c(NC(=O)c2c(C)noc2C)sc2c1CCCCC2`, the AC50 result is “inactive”.
In the case of `CCCCCCCC/C=C\CCCCCCCC(=O)N[C@@H](CO)Cc1ccc(O)cc1`, the concentration at half-maximal activity (AC50) was 0.126 µM (active).
On the same count and under the same terms, the value for `CCCc1cc(=O)[nH]c(=S)[nH]1` was “inactive”; that for `CC(=O)N[C@@H](C(=O)O)C(C)(C)SN=O` was “inactive”; that for `CCCC[C@H](CC)CN=C(N)NC(N)=NCCCCCCN=C(N)NC(N)=NC[C@@H](CC)CCCC` was 3.16 µM (active).
For the compound `COC(=O)[C@@]1(Cc2ccccc2)[C@H]2c3cc(C(=O)N4CCCC4)[nH]c3C[C@H]2CN1C(=O)c1ccccc1`, the AC50 result was “inactive”.
Regarding `CC(=O)N(CC(O)CN(C(C)=O)c1c(I)c(C(=O)NC[C@@H](O)CO)c(I)c(C(=O)NC[C@@H](O)CO)c1I)c1c(I)c(C(=O)NC[C@@H](O)CO)c(I)c(C(=O)NC[C@@H](O)CO)c1I`, the AC50 result was “inactive”.
Take `CCS(=O)(=O)c1ccc(O)c(NC(=O)Nc2ccccc2)c1`: the concentration at half-maximal activity (AC50) was 4.47 µM (active).
In the case of `O=C(Nc1nnc(C2CC2)s1)c1ccncc1`, the AC50 entry was “inactive”.
With `Cc1ccc(Cn2cnc3c(nnn3Cc3ccc(Cl)cc3)c2=O)cc1`, the AC50 entry was “inactive”.
On to `CCCn1cnc2c1c(=O)n(CCCCC(C)=O)c(=O)n2C`, for which the AC50 result is “inactive”.
Regarding `CNc1ncnc2ccc(-c3ccccc3CN(C)C)cc12`, the concentration at half-maximal activity (AC50) was 10 µM (active).
As to `CC1CCN(C(=O)CN(C)S(=O)(=O)c2cccc3nsnc23)CC1`, the AC50 entry is “inactive”.
Turning to `C[C@@H]1C[C@@H]2[C@H]3CCC4=CC(=O)C=C[C@]4(C)[C@]3(Cl)[C@@H](O)C[C@@]2(C)[C@@]1(O)C(=O)CO`, the AC50 entry was “inactive”.
Regarding `c1ccc(C(CCN2CC3CCC(CC3)C2)c2ccccc2)cc1`, the AC50 is 0.794 µM (active).
For the compound `CCOc1ccc(Cc2nc(C)c(CC(=O)N3CCOCC3)c(=O)[nH]2)cc1`, the AC50 entry was “inactive”.
With `COc1ccc(C2(C(=O)N3CCOCC3)CCCC2)cc1`, the AC50 entry is “inactive”.
